The record followed here is PubChem BioAssay (NCI).

Compounds without any hit were thinned out: in the full panel of roughly 79,000, 15% have a hit. The source made the active and inactive calls. Rule as the data show it: active = growth inhibition above about 70%; inactive = the rest.

This experiment is described as follows: NCI Yeast Anticancer Drug Screen. Data for the cln2 rad14 strain (AID 165).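 Also: 0% = growth equal to vehicle treated cultures.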 The settings on record: S. cerevisiae cln2 rad14 strain, at 50.0 µM, stronger effect = higher value. The protocol: Growth inhibition of yeast strains with defined genetic alterations is measured as a screen for potential anti-cancer activity. Selected strains with alterations in DNA damage repair or cell cycle control were exposed to compounds and growth inhibition was measured relative to vehicle treated controls. The strain used in this assay is cln2 rad14
For `CC(=O)CC(=O)Nc1ccccc1Cl`, the growth inhibition was -5.75% (inactive).
In the case of `O=C(O)C(O)(C1CCCCC1)C1CCC2CCC3CCCC1C32` (stereo not given), the growth inhibition was 12.7% (inactive).
Regarding `CCC(CC)CC1CCCCC1=O` (stereo not given), the growth inhibition was 3.75% (inactive).
Then `Cc1ccsc1C(=O)c1ccccc1`, with -24.6% (inactive); and `Cc1ccc(S(=O)(=O)NNC(=O)c2cc(C(=O)NNS(=O)(=O)c3ccc(C)cc3)c(C)nc2C)cc1`, with 21.8% (inactive).
Then `NC(=O)Oc1ccc(Cc2ccccc2)cc1`, with -8.95% (inactive).
The value for `N=C(N)C1CC1` was 12.8% (inactive); that for `C[C@@H]1C[C@H]2[C@@H]3CCC4=CC(=O)C=C[C@]4(C)[C@@]3(F)[C@@H](O)C[C@]2(C)[C@@]1(O)C(=O)CO` was 3.45% (inactive).
With `CCN(CC)CCCC(C)Nc1c2ccccc2nc2cc(Cl)cc(Cl)c12` (stereo not given), the growth inhibition is 10.9% (inactive).
For `O=c1[nH]c2nc3ccccc3c(=O)n2/c1=C/c1cccs1`, the growth inhibition was 20.6% (inactive).
The value for `Cc1ccc(/C(C#N)=C/c2ccccc2)cc1` was 19.6% (inactive); that for `O=C1c2cc([N+](=O)[O-])ccc2-c2c(F)cc(F)cc21` was -50.4% (inactive); that for `CN(CCC1(C)C(=O)CCc2ccccc21)Cc1ccccc1` (stereo not given) was 30.9% (inactive).
The value for `COc1cc(OC)c(N=Nc2c(O)n(C)c(=O)n(C)c2=O)cc1Cl` was 3.85% (inactive); that for `CCOC(=O)/N=[N+](\[O-])c1ccccc1` was 11.9% (inactive).
For `CC12CCC(C1)C(C)(C)/C2=N\O` (stereo not given), the growth inhibition is 4.85% (inactive).
Regarding `CCCS(=O)(=O)CCCCCCCCCCC(=O)O`, the growth inhibition is -28.7% (inactive).
In the case of `CCCCCCC(/C=N/Nc1ccccn1)=C\c1ccccc1`, the growth inhibition is -7.6% (inactive).
As to `COC(=O)c1nc[nH]c1C(=O)OC`, the growth inhibition was 4% (inactive).
`Cc1ccc(C(C)C)cc1[N+](=O)[O-]`: the growth inhibition was -41% (inactive).
Take `O=[N+]([O-])c1ccc(N/N=C/C2CC=CCC2)c([N+](=O)[O-])c1` (stereo not given): the growth inhibition is -13.1% (inactive).
Consider `CC(=O)CC1CCC(CC(C)=O)CC1` (stereo not given), for which the growth inhibition was -66.3% (inactive).
For `CNc1ccccc1C(=O)N/N=C/C1CCCCC1`, the growth inhibition was -6.85% (inactive).
Regarding `OC[C@@H](O)[C@H]1NC[C@@H](O)[C@H]1O`, the growth inhibition was 7.7% (inactive).
As to `COc1cc(OC)c(N=Nc2c(C)nc(N)nc2-c2ccccc2)cc1Cl`, the growth inhibition was 20.3% (inactive).
For `COc1ccc(/C=N/N2CN(C(C)C(=O)O)B(NC34CC5CC(CC(C5)C3)C4)N=C2N)cc1OC` (stereo not given), the growth inhibition is -25.2% (inactive).
The value for `CCc1c(CO)cnc(C)c1OP(=O)(O)O` was 3.65% (inactive).
For the compound `Cc1ccc(NC(=O)COc2cc(Cl)c(Cl)cc2Cl)cc1[N+](=O)[O-]`, the growth inhibition was 10.2% (inactive).
Then `N#CCc1nc(-c2cc3ccccc3oc2=O)cs1`, with 3.7% (inactive); and `CCC(Oc1ccc(OC)c2c1C(=O)CCC2)C(=O)O` (stereo not given), with 11.4% (inactive).
The value for `Nc1nc2c(-c3ccc([N+](=O)[O-])cc3)nnn2c2ccccc12` was 9.7% (inactive); that for `O=C(N/N=C/c1cc(-c2ccccc2Cl)c(-c2ccccc2Cl)o1)c1ccncc1` was 28% (inactive); that for `NC(N)=NC(N)=Nc1cccc(S(=O)(=O)c2cccc(N=C(N)N=C(N)N)c2)c1` was 12.8% (inactive).
Regarding `O=C1OC(=O)C2C3C=CC(C3)C12` (stereo not given), the growth inhibition is -20.4% (inactive).
The value for `CN1C=CCC(C=O)C1` (stereo not given) was -3.7% (inactive); that for `O=C1CC(c2ccccc2)C(c2ccccc2)C1` (stereo not given) was 4.2% (inactive); that for `C=C(C)c1ccc2c(c1)C(=O)C[C@@H]1[C@](C)(C#N)CCC[C@]21C` was -52% (inactive).
The value for `O=C1C(=O)c2ccccc2C(O)=C1c1ccc(Br)cc1` was -4.9% (inactive); that for `N#CCCOC(=O)Nc1cccc(Cl)c1` was 7.3% (inactive).
For `O=C(O)COc1cc2c(cc1Cc1ccc3c(c1)OCO3)OCO2`, the growth inhibition is 1.15% (inactive).
